Measurements: PMC8384837, “Expanding the binding specificity for RNA recognition by a PUF domain”

Assays:
Assay in all cases: yeast three-hybrid, YBZ-1, SC-Leu-His + 0.5 mM 3-AT, 4 days
Settings in all cases: tags: N-Gal4 AD-HA kept; label: inside an RPR1-promoter hybrid RNA with tandem MS2 sites; ssRNA
[1] = biological target: PUM1 PUF domain R8-KHW (Homo sapiens, UniProt Q14671 828-1176, N1122K;Y1123H;Q1126W)
Method in brief: (§1)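 Pumilio-1 PUF domain libraries, randomized (NNK) at the three base-contacting residues of each repeat, were co-expressed with matching RNA elements from a centromeric plasmid in strain YBZ-1 (LexA–MS2 coat fusion, HIS3 reporter). Transformants were plated on SC-Leu (input) and SC-Leu-His + 0.5 mM 3-AT (selection) for four days, and repeat regions were PCR-amplified and Illumina-sequenced. The interaction score is the log2 change in variant frequency from input to selection, with pseudocount 1 where absent.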

[2] = biological target: PUM1 PUF domain R3-APA (Homo sapiens, UniProt Q14671 828-1176, C935A;R936P;Q939A)
Method in brief: as §1

[3] = biological target: PUM1 PUF domain R5-IYG (Homo sapiens, UniProt Q14671 828-1176, C1007I;R1008Y;Q1011G)
Method in brief: as §1

[4] = biological target: PUM1 PUF domain R4-GRN (Homo sapiens, UniProt Q14671 828-1176, N971G;H972R;Q975N)
Method in brief: as §1

[5] = biological target: PUM1 PUF domain R4-APF (Homo sapiens, UniProt Q14671 828-1176, N971A;H972P;Q975F)
Method in brief: as §1

[6] = biological target: PUM1 PUF domain R3-VYW (Homo sapiens, UniProt Q14671 828-1176, C935V;R936Y;Q939W)
Method in brief: as §1

[7] = biological target: PUM1 PUF domain R5-FRM (Homo sapiens, UniProt Q14671 828-1176, C1007F;Q1011M)
Method in brief: as §1

[8] = biological target: PUM1 PUF domain R3-SGE (Homo sapiens, UniProt Q14671 828-1176, C935S;R936G;Q939E)
Method in brief: as §1

[9] = biological target: PUM1 PUF domain R3-RVA (Homo sapiens, UniProt Q14671 828-1176, C935R;R936V;Q939A)
Method in brief: as §1

[10] = biological target: PUM1 PUF domain R3-RRW (Homo sapiens, UniProt Q14671 828-1176, C935R;Q939W)
Method in brief: as §1

[11] = biological target: PUM1 PUF domain R3-EFA (Homo sapiens, UniProt Q14671 828-1176, C935E;R936F;Q939A)
Method in brief: as §1

[12] = biological target: PUM1 PUF domain R3-TSR (Homo sapiens, UniProt Q14671 828-1176, C935T;R936S;Q939R)
Method in brief: as §1

[13] = biological target: PUM1 PUF domain R7-RKL (Homo sapiens, UniProt Q14671 828-1176, S1079R;N1080K;E1083L)
Method in brief: as §1

[14] = biological target: PUM1 PUF domain R7-KRL (Homo sapiens, UniProt Q14671 828-1176, S1079K;N1080R;E1083L)
Method in brief: as §1

[15] = biological target: T1, PUM1 PUF domain R6-DFE (Homo sapiens, UniProt Q14671 828-1176, N1043D;Y1044F;Q1047E)
T1 sequence: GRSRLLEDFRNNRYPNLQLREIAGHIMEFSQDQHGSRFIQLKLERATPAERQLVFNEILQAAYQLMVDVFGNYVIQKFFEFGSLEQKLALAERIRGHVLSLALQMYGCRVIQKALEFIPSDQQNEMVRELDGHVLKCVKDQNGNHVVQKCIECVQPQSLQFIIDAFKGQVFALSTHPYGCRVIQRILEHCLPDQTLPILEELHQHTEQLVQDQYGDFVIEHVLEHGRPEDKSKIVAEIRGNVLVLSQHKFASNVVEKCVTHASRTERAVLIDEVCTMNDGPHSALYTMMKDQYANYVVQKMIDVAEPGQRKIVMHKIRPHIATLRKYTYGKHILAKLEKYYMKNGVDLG
Method in brief: as §1

[16] = biological target: PUM1 PUF domain R2-GWF (Homo sapiens, UniProt Q14671 828-1176, N899G;Y900W;Q903F)
Method in brief: as §1

GGCUAGAACUAGUGGAUCCCCCGGCGCCCGGCGGCUCGAGCCCGGGUAAGUGUAAAUAGUCUGCAUGCCGCCGGGCGCCAUGCCUGCAGGUCGACUCUAGAAAACAUG
binding signal [1]: 3.88 log2 enrichment (interaction score)
binding signal [2]: 2.14 log2 enrichment (interaction score)
binding signal [3]: 4.13 log2 enrichment (interaction score)
binding signal [4]: 2.76 log2 enrichment (interaction score)
binding signal [5]: 3.52 log2 enrichment (interaction score)
binding signal [6]: 6.32 log2 enrichment (interaction score)
binding signal [7]: 3.16 log2 enrichment (interaction score)

GGCUAGAACUAGUGGAUCCCCCGGCGCCCGGCGGCUCGAGCCCGGGUAAGCGUAAAUAGUCUGCAUGCCGCCGGGCGCCAUGCCUGCAGGUCGACUCUAGAAAACAUG
binding signal [1]: 5.39 log2 enrichment (interaction score)

GGCUAGAACUAGUGGAUCCCCCGGCGCCCGGCGGCUCGAGCCCGGGUAAGUGUAAGUAGUCUGCAUGCCGCCGGGCGCCAUGCCUGCAGGUCGACUCUAGAAAACAUG
binding signal [8]: 4.96 log2 enrichment (interaction score)
binding signal [9]: 0.81 log2 enrichment (interaction score)

GGCUAGAACUAGUGGAUCCCCCGGCGCCCGGCGGCUCGAGCCCGGGUAAGUGUAAUUAGUCUGCAUGCCGCCGGGCGCCAUGCCUGCAGGUCGACUCUAGAAAACAUG
binding signal [10]: 3.94 log2 enrichment (interaction score)
binding signal [11]: 3.24 log2 enrichment (interaction score)
binding signal [12]: 2.25 log2 enrichment (interaction score)
binding signal [9]: 2.31 log2 enrichment (interaction score)
binding signal [6]: 4.86 log2 enrichment (interaction score)

GGCUAGAACUAGUGGAUCCCCCGGCGCCCGGCGGCUCGAGCCCGGGUAAGUCUAAAUAGUCUGCAUGCCGCCGGGCGCCAUGCCUGCAGGUCGACUCUAGAAAACAUG
binding signal [13]: 3.94 log2 enrichment (interaction score)
binding signal [14]: 5.65 log2 enrichment (interaction score)

GGCUAGAACUAGUGGAUCCCCCGGCGCCCGGCGGCUCGAGCCCGGGUAAGUUUAAAUAGUCUGCAUGCCGCCGGGCGCCAUGCCUGCAGGUCGACUCUAGAAAACAUG
binding signal [13]: 4.32 log2 enrichment (interaction score)
binding signal [14]: 5.24 log2 enrichment (interaction score)

GGCUAGAACUAGUGGAUCCCCCGGCGCCCGGCGGCUCGAGCCCGGGUAAGUGGAAAUAGUCUGCAUGCCGCCGGGCGCCAUGCCUGCAGGUCGACUCUAGAAAACAUG
binding signal [15]: 2.5 log2 enrichment (interaction score)

GGCUAGAACUAGUGGAUCCCCCGGCGCCCGGCGGCUCGAGCCCGGGUAAGUGUAAAAAGUCUGCAUGCCGCCGGGCGCCAUGCCUGCAGGUCGACUCUAGAAAACAUG
binding signal [16]: 3.4 log2 enrichment (interaction score)

GGCUAGAACUAGUGGAUCCCCCGGCGCCCGGCGGCUCGAGCCCGGGUAAGUGUCAAUAGUCUGCAUGCCGCCGGGCGCCAUGCCUGCAGGUCGACUCUAGAAAACAUG
binding signal [7]: 2.1 log2 enrichment (interaction score)
